Publication PMC3218832

Legend:
Assay in all cases: protein binding microarray; high values mean tight binding
Details in all cases: dsDNA, one strand shown
RELARELA (p65 homodimer) = RELARELA (p65 homodimer) (Homo sapiens, UniProt Q04206 1-307)
p50p50 homodimer = p50p50 homodimer (Homo sapiens, UniProt P19838 7-356)
p52p52 homodimer = target: T1, p52p52 homodimer (Homo sapiens, UniProt Q00653 4-332)
T1 sequence: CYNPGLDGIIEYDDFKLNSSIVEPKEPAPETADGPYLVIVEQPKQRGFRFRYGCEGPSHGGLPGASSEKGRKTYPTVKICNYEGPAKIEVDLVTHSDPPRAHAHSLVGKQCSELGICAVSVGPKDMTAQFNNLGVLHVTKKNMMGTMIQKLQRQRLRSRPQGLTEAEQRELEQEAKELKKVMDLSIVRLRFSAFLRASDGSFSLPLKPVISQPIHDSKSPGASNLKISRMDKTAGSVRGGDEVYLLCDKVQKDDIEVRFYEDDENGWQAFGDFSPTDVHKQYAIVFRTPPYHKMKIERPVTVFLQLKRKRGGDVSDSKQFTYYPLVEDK

[1] = target: RELA (p65) subunit of heterodimer;p50 subunit (Homo sapiens;Homo sapiens, UniProt Q04206;P19838 1-307;7-356)
[2] = target: RELA (p65) subunit of heterodimer;p52 subunit (Homo sapiens;Homo sapiens, UniProt Q04206;Q00653 1-307;4-332)
RELB subunit;p50 subunit = RELB subunit;p50 subunit (Homo sapiens;Homo sapiens, UniProt Q01201;P19838 120-401;7-356)
RELB subunit;p52 subunit = target: T2, RELB subunit;p52 subunit (Homo sapiens;Homo sapiens, UniProt Q01201;Q00653 120-401;4-332)
T2 sequence 1: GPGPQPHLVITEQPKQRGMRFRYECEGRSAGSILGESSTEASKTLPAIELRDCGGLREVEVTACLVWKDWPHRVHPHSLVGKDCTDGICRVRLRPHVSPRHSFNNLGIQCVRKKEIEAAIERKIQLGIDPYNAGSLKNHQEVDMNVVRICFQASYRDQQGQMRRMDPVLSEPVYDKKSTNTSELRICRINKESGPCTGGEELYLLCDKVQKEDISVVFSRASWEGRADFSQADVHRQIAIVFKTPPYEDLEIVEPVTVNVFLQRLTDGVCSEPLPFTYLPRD
T2 sequence 2: T1 sequence

[3] = target: C-Rel subunit;p50 subunit (Homo sapiens;Homo sapiens, UniProt Q04864;P19838 1-285;7-356)
[4] = target: T3, C-Rel subunit;p52 subunit (Homo sapiens;Homo sapiens, UniProt Q04864;Q00653 1-285;4-332)
T3 sequence 1: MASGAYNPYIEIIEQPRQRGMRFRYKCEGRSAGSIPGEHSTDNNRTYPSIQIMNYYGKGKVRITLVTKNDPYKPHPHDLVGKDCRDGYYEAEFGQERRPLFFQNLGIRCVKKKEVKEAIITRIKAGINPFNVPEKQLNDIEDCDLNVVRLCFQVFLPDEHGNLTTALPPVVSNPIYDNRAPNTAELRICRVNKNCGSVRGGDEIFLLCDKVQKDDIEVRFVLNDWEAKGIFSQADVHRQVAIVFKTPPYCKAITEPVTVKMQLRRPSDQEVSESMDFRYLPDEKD
T3 sequence 2: T1 sequence

RELARELA (p65 homodimer), sequence (Q04206 1-307): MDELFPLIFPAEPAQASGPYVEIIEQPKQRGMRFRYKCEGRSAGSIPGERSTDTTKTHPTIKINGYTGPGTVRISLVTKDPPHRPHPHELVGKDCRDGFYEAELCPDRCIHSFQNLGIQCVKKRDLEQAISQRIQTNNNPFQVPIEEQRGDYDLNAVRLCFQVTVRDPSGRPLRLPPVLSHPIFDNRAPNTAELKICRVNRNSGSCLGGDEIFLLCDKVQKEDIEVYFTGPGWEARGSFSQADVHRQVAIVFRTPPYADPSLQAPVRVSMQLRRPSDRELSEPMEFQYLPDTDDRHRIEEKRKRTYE
RELA (p65) subunit of heterodimer;p50 subunit, sequence (Q04206 1-307, chain 1 of 2): as the sequence (Q04206 1-307) above
RELA (p65) subunit of heterodimer;p50 subunit, sequence (P19838 7-356, chain 2 of 2): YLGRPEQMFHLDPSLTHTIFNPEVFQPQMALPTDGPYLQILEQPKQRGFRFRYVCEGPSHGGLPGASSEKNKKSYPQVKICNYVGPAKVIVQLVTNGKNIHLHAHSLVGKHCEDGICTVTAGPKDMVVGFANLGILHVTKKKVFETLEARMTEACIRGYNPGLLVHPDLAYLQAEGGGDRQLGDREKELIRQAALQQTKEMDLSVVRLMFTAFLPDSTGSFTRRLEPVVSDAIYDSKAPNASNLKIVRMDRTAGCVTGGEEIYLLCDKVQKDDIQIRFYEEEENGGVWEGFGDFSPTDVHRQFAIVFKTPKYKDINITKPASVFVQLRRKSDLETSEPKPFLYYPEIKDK
p50p50 homodimer, sequence (P19838 7-356): as the sequence (P19838 7-356, chain 2 of 2) above

| Sequence | binding signal (RELARELA (p65 homodimer)) [z-score] | binding signal (p50p50 homodimer) [z-score] | binding signal (p52p52 homodimer) [z-score] | binding signal [1] [z-score] | binding signal [2] [z-score] | binding signal (RELB subunit;p50 subunit) [z-score] | binding signal (RELB subunit;p52 subunit) [z-score] | binding signal [3] [z-score] | binding signal [4] [z-score] |
| --- | --- | --- | --- | --- | --- | --- | --- | --- | --- |
| GGATTTTCCCC | 3.79 | 1.16 | 2.75 | 2.27 | 2.49 | 2.15 | 2.39 | 1.94 | 2.19 |
| AAATATCTCCC | 0.144 | 0.445 | 0.105 | 0.12 | -0.105 | 0.365 | 0.153 | -0.0256 | -0.0762 |
| AGATTATCCCT | 0.0615 | 0.543 | 0.486 | 0.262 | 0.522 | 0.325 | 0.392 | 0.0293 | 0.0511 |
| GAATGGATCCC | -0.423 | -0.946 | -0.505 | -0.796 | -0.763 | -0.777 | -0.774 | -1.02 | -0.839 |
| GAGGAAATCCT | 0.229 | -0.905 | -0.463 | -0.399 | -0.425 | -0.858 | -0.718 | -0.315 | -0.369 |
| AAGTGAACCCT | -0.647 | -1.09 | -0.646 | -0.987 | -0.763 | -0.923 | -0.758 | -1.27 | -0.88 |
| CGGTGAGCCCC | -0.508 | 0.0715 | -0.0385 | -0.0467 | 0.0767 | -0.0666 | 0.236 | 0.3 | 0.314 |
| AGAGTCATCCT | -0.641 | -2.61 | -0.647 | -1.23 | -0.868 | -1.06 | -0.873 | -1.63 | -1.09 |
| AGGTTGCTCCC | -0.396 | -0.987 | -0.528 | -0.584 | -0.648 | -0.569 | -0.67 | -0.696 | -0.587 |
| AAAGTTCTCCT | 0.015 | -1.02 | -0.659 | -0.601 | -0.834 | -0.944 | -0.822 | -0.841 | -0.771 |
| AAGTAGTCCCC | 0.275 | 1.21 | 1 | 1.09 | 1.01 | 1.36 | 1.04 | 1.07 | 0.58 |
| AAGTGCTCCCT | -0.204 | -0.136 | -0.291 | -0.382 | -0.51 | -0.322 | -0.434 | -0.836 | -0.646 |
| AAAGTTGCCCC | 1 | 0.606 | 0.147 | 0.949 | 0.337 | 0.677 | 0.595 | 1.26 | 0.617 |
| CGGAGAGTCCT | 1 | -1.2 | -0.591 | -0.159 | -0.629 | -0.808 | -0.743 | -0.482 | -0.448 |
| AGAGGGACCCT | -0.966 | -0.326 | 0.216 | -0.688 | -0.129 | -0.226 | -0.0964 | -0.803 | -0.355 |
